According to PubChem BioAssay (NCATS):
Inconclusive results are not listed. Active and inactive are the calls of the source. Unless noted, the call rests on the fitted dose curve; in most records, active means well fitted curve in the direction sought with a large enough effect; inconclusive means small, poorly fitted or top-dose-only effect, or another doubt; inactive means no such curve, though single readings can be large; an effect the other way counts as inactive or inconclusive. Residues, ends and D or L forms follow the SMILES beside them.

Assays:
[1] = Counterscreen qHTS for small molecule stabilizers of the endoplasmic reticulum resident proteome: GLuc-NoTag assay (AID 1508627); further: potency means the concentration at half of the fitted maximal effect;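 on activity change, negative = inhibition: 0% = thapsigargin alone and -100% = DMSO vehicle control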
How it was run: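 Counterscreen line: SH-SY5Y-GLuc-NoTag. Seed, 5 h; compound, 19 h; thapsigargin 100 nM, 4 h; 37C/5% CO2. Readout: secreted GLuc luminescence, coelenterazine 0.07x final, no lysis.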

[2] = Confirmatory qHTS for small molecule stabilizers of the endoplasmic reticulum resident proteome: Secreted ER Calcium Modulated Protein (SERCaMP) assay (AID 1508628); further: nearly all actives have a fitted effect of over 40% in size; further: potency means the concentration at half of the fitted maximal effect; on activity change, negative = decrease: on the % scale 0 is the no-effect control and ±100 the full control effect
How it was run: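 Reporter secretion upon ER calcium depletion (100 nM thapsigargin, 4 h, 37C) is measured as medium luminescence with coelenterazine, after 16 h compound pretreatment of SH-SY5Y-GLuc-SERCaMP cells; primary at three concentrations up to 38.3 uM, follow-up at 11 (up to 76.6 uM).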

[3] = Cell Viability qHTS for small molecule stabilizers of the endoplasmic reticulum resident proteome (AID 1508629); settings: cell viability counter-screen, 100 nM thapsigargin for final 4 h;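 further: compound exposure about 46 h in total before the viability read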; further: potency means the concentration at half of the fitted maximal effect;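 on max response: human SH-SY5Y neuroblastoma cells carrying the GLuc-SERCaMP reporter; on the % scale 0 is the no-effect control and ±100 the full control effect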
[4] = qHTS profiling of the MIPE4 collection as inhibitors of Plasmodium falciparum (3D7) proliferation (AID 743344; call rule not given here;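 further: scaled between DMSO vehicle wells and 0.29 µM artemisinin as full inhibition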); settings: P. falciparum 3D7 in erythrocytes, SYBR Green DNA fluorescence, 72 h; at 28.5 µM (top of the series)
How it was run: (§1)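 Parasite DNA was quantified by SYBR Green I fluorescence (ex 485, em 535 nm) after overnight lysis in saponin/Triton buffer at room temperature. Cultures at 0.3% parasitemia and 2.5% hematocrit were first exposed to compound for 72 h at 37 C; signals were normalised to artemisinin (0.29 uM) and vehicle wells.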

[5] = qHTS profiling of the MIPE4 collection as inhibitors of Plasmodium falciparum (DD2) proliferation (AID 743345; call rule not given here); settings: P. falciparum Dd2 in erythrocytes, SYBR Green DNA, 72 h; at 28.5 µM (top of the series)
How it was run: as §1

[6] = qHTS profiling of the MIPE4 collection as inhibitors of Plasmodium falciparum (DD2) proliferation (Rep 2) (AID 743346; call rule not given here); settings: P. falciparum Dd2 in erythrocytes, SYBR Green DNA, 72 h; at 28.5 µM (top of the series)
How it was run: as §1

[7] = qHTS profiling of the MIPE4 collection as inhibitors of Plasmodium falciparum (HB3) proliferation (AID 743347; call rule not given here;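 further: plate controls were DMSO vehicle wells for no effect and artemisinin wells for full effect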); settings: P. falciparum HB3 in erythrocytes, SYBR Green DNA, 72 h; at 28.5 µM (top of the series)
How it was run: as §1

[8] = target: Calcium and integrin-binding protein 1 (Homo sapiens) (UniProt Q99828); experiment: Primary qHTS for Identification of Calcium Integrin Binding Protein 1 (CIB1) Competitor (AID 1508620);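 further: GST tagged CIB1 binding a fluorescein labelled alphaIIb integrin peptide tracer; top concentration of the series differs between compounds; on the % scale 0 is the no-effect control and ±100 the full control effect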
How it was run: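 Fluorescence polarization competition: GST-tagged CIB1 (1 uM final) preincubated with compound 15 min at room temperature, then FITC-labelled alphaIIb peptide (100 nM final) added. After 15 min at room temperature, polarization read at Ex 480/Em 540.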

[9] = qHTS profiling for inhibitors of Plasmodium falciparum (3D7) proliferation (AID 743322);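 further: infected erythrocytes exposed to compound for 72 h before lysis; 100% = DMSO vehicle wells and 0% = 0.29 µM artemisinin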; settings: P. falciparum 3D7 proliferation; at 28.7 µM (top of the series)
How it was run: as §1

[10] = qHTS profiling for inhibitors of Plasmodium falciparum (DD2) proliferation (AID 743323; call rule not given here); settings: lower = more inhibition; at 28.7 µM (top of the series)
How it was run: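 1536-well qHTS; infected RBCs 0.3% parasitemia/2.5% Hct final; cpd 72 h 37 C 5% CO2; lysis buffer + SYBR Green I, o/n RT dark; FI 485/535; norm. to 0.29 uM artemisinin and DMSO, plate-stack corrected.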

[11] = qHTS profiling for inhibitors of Plasmodium falciparum (HB3) proliferation (AID 743324); settings: Plasmodium falciparum HB3 blood-stage proliferation; at 28.7 µM (top of the series);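 further: 100% = DMSO vehicle wells and 0% = artemisinin-treated control wells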
How it was run: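 SYBR Green fluorescence (485 ex/535 em) of lysed cultures, incubated overnight at room temperature in the dark, quantifies parasite DNA. Infected erythrocytes at 0.3% parasitemia and 2.5% hematocrit were exposed 72 h; values normalized to DMSO and 0.29 uM artemisinin controls.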

Calcium and integrin-binding protein 1 (Homo sapiens), sequence (Q99828 whole entry, looked up): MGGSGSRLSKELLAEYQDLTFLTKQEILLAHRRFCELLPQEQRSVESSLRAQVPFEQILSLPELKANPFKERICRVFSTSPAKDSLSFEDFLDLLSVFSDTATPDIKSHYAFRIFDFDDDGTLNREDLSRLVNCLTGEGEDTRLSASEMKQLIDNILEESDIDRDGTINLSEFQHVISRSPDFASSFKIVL

Cc1ccc(C(=O)N/C(=C\c2cccs2)c2nc3ccccc3[nH]2)cc1
Potency [1]: inactive
Potency [2]: inactive
max response [3]: 8.84% (inactive)

O=C(Nc1ncccn1)c1ccc([N+](=O)[O-])o1
Potency [1]: inactive

Cc1ccc(-n2c(C)cc(/C=N/NC(=O)c3ccncc3)c2C)cc1C
Potency [1]: inactive
Potency [2]: inactive
max response [3]: 2.93% (inactive)

CC(C)(C)OC(=O)N[C@@H](Cc1ccc(O[S+](=O)([O-])c2cccc3cnccc23)cc1)C(=O)N1CCN(Cc2ccccc2)CC1
parasite growth, % of DMSO control [4]: 5.32%
parasite growth remaining, % of DMSO control (lower = more inhibition) [5]: 7.86%
parasite growth, % of control (lower = inhibition) [6]: 22.5%
growth, % of control [7]: 10.3%
Potency [8]: inactive

COc1cc2c(cc1OC)[C@H](C)N(CC1C(=O)O[C@@H]3C[C@@]4(C)CCC[C@H](C)[C@@]45OC5[C@H]13)CC2 (some centres undefined)
Potency [1]: 35.5 µM (active)

C1CCC[C@H]2CCCN3CC[C@H](CCCCCC[C@@H]4CCCN5CC[C@H](CC1)OC45)OC23
activity change, negative = inhibition [1]: 16.2% [at 9.46 µM] (inactive)

CC[C@H](C)[C@H](NC(=O)[C@H](CC(=O)O)NC(=O)[C@H](CC(N)=O)NC(=O)[C@@H](NC(=O)[C@H](CCCNC(=N)N)NC(=O)[C@@H](NC(=O)[C@@H](NC(=O)[C@@H](NC(=O)[C@@H](NC(=O)[C@H](CCCCN)NC(=O)[C@@H](NC(=O)[C@H](CC(C)C)NC(=O)[C@@H](NC(=O)[C@H](CCCCN)NC(=O)[C@@H](NC(=O)[C@H](CC(=O)O)NC(=O)[C@H](CC(=O)O)NC(=O)[C@H](CCC(N)=O)NC(=O)[C@@H](NC(=O)[C@H](CCCCN)NC(=O)[C@H](CCC(N)=O)NC(=O)[C@@H](NC(=O)[C@@H]1CCCN1C(=O)[C@@H](N)C(C)C)[C@@H](C)CC)C(C)C)[C@@H](C)O)[C@@H](C)O)[C@@H](C)CC)[C@@H](C)O)[C@@H](C)CC)C(C)C)[C@@H](C)O)[C@@H](C)CC)C(=O)N[C@@H](CO)C(=O)N[C@@H](Cc1cnc[nH]1)C(=O)N[C@H](C(=O)N[C@@H](CCC(N)=O)C(=O)N[C@@H](CO)C(=O)N[C@H](C(=O)N[C@@H](CO)C(=O)N[C@@H](CO)C(=O)N[C@@H](CCCCN)C(=O)N[C@@H](CCC(N)=O)C(=O)N[C@@H](CCCCN)C(=O)O)C(C)C)[C@@H](C)O (H-VPIQKVQDDTKTLIKTIVTRINDISHTQSVSSKQK-OH)
activity change, negative = inhibition [1]: -4.21% [at 9.46 µM] (inactive)
activity change, negative = decrease [2]: -1.59% [at 9.4 µM] (inactive)
max response [3]: 4.6% (inactive)

O=C(NCCN1CCCC1)[C@H](Cc1ccc(OS(=O)(=O)c2cccc3cnccc23)cc1)NS(=O)(=O)c1cccc2cnccc12
remaining parasite growth % (stronger effect = lower value) [9]: 0.578%
activity, percent of control [10]: 49.2%
remaining proliferation (% of control), lower = more inhibition [11]: 1.37%
Potency [8]: inactive

CC(=O)N[C@H]1C(O[C@@H]2O[C@H](C[C@@H](O)[C@H]3O[C@@H](N4CCC(=O)NC4=O)[C@H](O)[C@@H]3O)[C@H](O)[C@H](O)[C@H]2NC(=O)/C=C/CCCCCCCCCCC(C)C)OC(CO)[C@@H](O)[C@@H]1O (some centres undefined)
Potency [1]: 35.5 µM (active)
Potency [2]: 562 nM (active)
Potency [3]: 398 nM (active)
